CDC25B CDK2 inh: human CDC25B-CDK2/CyclinA binding inhibition; 94,000 tested, 0.72% active; z-score (no concentration beside the values); AID 1259370; HTRF CDC25B-CDK2/CyclinA binding, anti-His/anti-Flag; active compounds read high; in the data active = z-score above about 3.2
HIV TAR-Tat: HIV-1 TAR-Tat binding disruption; z-score (test concentration not listed); 100,000 tested, 0.6% active; AID 1259389; HIV-1 TAR RNA, Tat peptide displacement FRET; active compounds read high; active = z-score of 3 or more in at least 2 runs
Numbers without * were called inactive. In the library only some 0.93% were active in any assay of this set; here they are far more common.

For CN1C(C(=O)NC(C)(C)C)=CC(c2ccco2)=NS1(=O)=O the results were CDC25B CDK2 inh -1.1 and HIV TAR-Tat -0.31.
Screening COc1ccc(-c2nnc3c4cc5c(cc4n(Cc4ccccc4F)cc2-3)OCCO5)cc1OC returned CDC25B CDK2 inh 7.3* and HIV TAR-Tat 1.1.
`O=C1c2ccccc2-c2onc3c(N4CCN(c5ccccc5F)CC4)cc(NCCO)c1c23` gave CDC25B CDK2 inh 0.96 and HIV TAR-Tat 2.3.
Cc1onc(-c2ccccc2)c1NC(=O)Nc1ccccc1N1CCOCC1 was read as CDC25B CDK2 inh -1.6.
Cc1ccc(SCC(=O)OCc2cc(=O)n3nc(-c4cccs4)sc3n2)cc1 was read as HIV TAR-Tat 0.74.
Cn1c(C(=O)N2CCN(C(=O)c3ccco3)CC2)cc2c(=O)[nH]c3ccccc3c21 was read as CDC25B CDK2 inh 18* and HIV TAR-Tat 0.35.
`COc1cccc2c(=O)cc(-c3ccccc3)[nH]c12` gave CDC25B CDK2 inh -1.2 and HIV TAR-Tat 0.47.
Screening CCOC(=O)C1=C(C(=O)OCC)SC(=C2C(=S)C(C)(C)Nc3cc(C)ccc32)S1 returned CDC25B CDK2 inh 17* and HIV TAR-Tat -0.02.
Screening COc1ccc(NS(=O)(=O)c2ccc(N3CCCC3=O)cc2)c(OC)c1 returned HIV TAR-Tat 0.88.
Screening O=c1c2c(nc3cc(-c4ccccc4)[nH]n13)CCCC2 returned CDC25B CDK2 inh 1.
Screening O=C1c2ccccc2C(=O)c2cc(NC(=O)C(Cl)(Cl)Cl)ccc21 returned CDC25B CDK2 inh 16*.
For O=C(c1cnn2cc(Br)cnc12)N1CCCC1c1ccccc1F (stereo unspecified) the results were CDC25B CDK2 inh 0.63 and HIV TAR-Tat 1.6.
`CNC(=O)CCc1nc2sc3c(c2c(=O)[nH]1)CCCCC3` gave HIV TAR-Tat 0.79.
Screening O=C(Nc1ccc2c(c1)nc1n2CCN(C2CCCCC2)C1)c1ccco1 returned CDC25B CDK2 inh 7.1* and HIV TAR-Tat 31*.
`CC(C)C(=O)OC1=CN(C(C)C)S(=O)(=O)c2ccccc21` gave CDC25B CDK2 inh -0.89 and HIV TAR-Tat 0.76.
NC(=O)c1nc(-c2ccccn2)nc2c1[nH]c(=O)n2-c1ccc(Cl)cc1 was read as HIV TAR-Tat -0.13.
Cn1nc(C(=O)N2CCC(N3CCCCC3)CC2)c2c1-c1ccccc1OC2 was read as CDC25B CDK2 inh -1.3 and HIV TAR-Tat 1.5.
C(=C\CSc1ccccn1)/CSc1ccccn1 was read as CDC25B CDK2 inh -1.3.
For COc1cc(CN2CCN(Cc3ccccc3)CC2)cc2c1OCO2 the results were CDC25B CDK2 inh -0.25.
`CCOc1ccc(CN(CCc2ccc3c(c2)OCO3)Cc2cccnc2)cc1` gave CDC25B CDK2 inh 16* and HIV TAR-Tat 0.9.
O=C(O)/C=C/C(=O)Nc1ccc2c(c1)C(=O)c1ccccc1C2=O was read as CDC25B CDK2 inh 6.1*.
Screening Brc1ccc(C(c2c[nH]c3ccccc23)c2c[nH]c3ccccc23)s1 returned CDC25B CDK2 inh 16*.
Screening O=C1Nc2ccc(S(=O)(=O)Nc3ccc4oc5c(c4c3)CCCC5)c3cccc1c23 returned CDC25B CDK2 inh -1.9 and HIV TAR-Tat 6.3*.
Screening O=C(OC[C@H]1O[C@H](OC(=O)c2cc(O)c(O)c(OC(=O)c3cc(O)c(O)c(O)c3)c2)[C@H](OC(=O)c2cc(O)c(O)c(OC(=O)c3cc(O)c(O)c(O)c3)c2)[C@@H](OC(=O)c2cc(O)c(O)c(OC(=O)c3cc(O)c(O)c(O)c3)c2)[C@@H]1OC(=O)c1cc(O)c(O)c(OC(=O)c2cc(O)c(O)c(O)c2)c1)c1cc(O)c(O)c(OC(=O)c2cc(O)c(O)c(O)c2)c1 returned HIV TAR-Tat 26*.
Screening COCCNc1cc(N2CCN(C3CCCCC3)CC2)c2noc3c2c1C(=O)c1ccccc1-3 returned CDC25B CDK2 inh -0.67 and HIV TAR-Tat 8.1*.
Screening COCCNc1nc2c(-c3ccc(C)cc3)nnn2c2ccccc12 returned CDC25B CDK2 inh 0.01 and HIV TAR-Tat -0.18.
For O=C1NC(c2ccc(-c3cccc(Cl)c3)o2)C(C(=O)c2ccccc2)C(O)(C(F)(F)F)N1 (stereo unspecified) the results were CDC25B CDK2 inh -0.85.
`CC(=O)NC1=NN(C(C)=O)C(c2ccc(C)o2)S1` (stereo unspecified) gave CDC25B CDK2 inh -2.3 and HIV TAR-Tat 16*.
O=C(NCc1ccccc1)c1c(O)nc2ccccn2c1=O was read as CDC25B CDK2 inh 0.29 and HIV TAR-Tat 0.46.
Screening O=c1ccc(-c2ccc(S(=O)(=O)Nc3ccc(Cl)cc3F)o2)n[nH]1 returned HIV TAR-Tat 2.1.
CCOCCCNc1nc2c(S(=O)(=O)c3ccccc3)nnn2c2ccccc12 was read as CDC25B CDK2 inh -0.96 and HIV TAR-Tat 11*.
Screening O=C(CCN1C(=O)/C(=C/c2ccc3c(c2)OCO3)SC1=S)Nc1nc(-c2ccccc2)cs1 returned CDC25B CDK2 inh -39.
For Cc1ccc2c(c1)N(CCO)/C(=C/c1sc3ccccc3[n+]1C)S2 the results were CDC25B CDK2 inh -1.5 and HIV TAR-Tat -0.61.
For O=C1CSC2(C(=O)Nc3ccccc32)N1c1ccc(F)cc1 (stereo unspecified) the results were CDC25B CDK2 inh -4.3.
O=C(CSc1nccn1Cc1ccccc1)NCc1ccc2c(c1)OCO2 was read as HIV TAR-Tat 0.67.

Bioassay records: PubChem BioAssay, Center for Chemical Genomics, University of Michigan
